From PubChem
This is a sample that favours compounds with a hit; in the whole collection about 5.4% have one here.
Beta cell apopt – inhibitors of cytokine-induced beta cell apoptosis, primary screen, luminescence; INS-1E cytokine-induced death, ATP luminescence, 48 h; percent of positive-control rescue, neutral wells zero; protection from apoptosis, % (no concentration beside the values); actives 0.8% (n = 300,000);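 active = Every replicate reaches about 75%, or at least half do and their mean reaches it too, limit read from the data; inconclusive = At least half of replicates reach the limit but their mean does not; inactive = Under half of replicates reach the limit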;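 also: 0% = cytokine-treated negative control wells and 100% = positive control rescue; higher means more ATP so stronger rescue from cytokine killing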
Mdm2-MdmX inh – inhibitors of human Mdm2-MdmX association, primary screen, cell-based, luminescence, split luciferase, SaOS-2, uHTS; Protein Mdm4 (Homo sapiens) + E3 ubiquitin-protein ligase Mdm2 (Homo sapiens), …; SaOS-2 split-luciferase Mdm2/MdmX complementation; inhibition, % at 8 µM; actives 3% (n = 330,000); AID 485346, 2010;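 active = inhibition of at least 50% at 8 µM in the primary screen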
MPTP block – mitochondrial permeability transition pore inhibitors, primary screen, biochemical, isolated mouse mitochondria, absorbance; AID 602449, 2012; actives 1.4% (n = 360,000); inhibition, % at 10 µM; Ca2+ swelling absorbance, 30 min;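 active = inhibition of 50% or more, scaled per plate between neutral and stimulator controls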;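 also: 0% = DMSO wells given calcium and 100% = 1 mM EGTA wells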
CSC inhib – cancer stem cell viability inhibitors, primary screen, luminescence | cancer stem cell-like cells viability | inhibition, % at 7.5 µM | actives 1.1% (n = 300,000) | AID 2717, 2010; in the data active = inhibition above about 75%; inconclusive = no clear call, values can overlap the other calls; tested in HMLE shEcad cells
Calb FLC – C. albicans growth inhibition with fluconazole, primary screen, CaCi-2 strain, Alamar Blue fluorescence; growth inhibition, % (test concentration not listed); AID 1979, 2009; C. albicans CaCi-2 (fluconazole-resistant clinical isolate) + fluconazole, 48 h; actives 0.57% (n = 300,000);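 active = growth inhibition above about 58% in most replicates, limit read from the data, passing the limit was not always enough; inconclusive = exactly half the replicates above a set limit; inactive = most replicates below a set limit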;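 also: all wells also contain fluconazole at 8 µg/ml as a sub-toxic cotreatment; 0% = median of DMSO wells and 100% = median of geldanamycin control wells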
SKKanGAS inh – S. pyogenes SKKanGAS growth inhibitors in kanamycin, primary screen, streptokinase expression inhibitor project, SKKanGAS strain, BacTiter-Glo luminescence; 6 h; inhibition, % at 7.5 µM; actives 1.3% (n = 300,000);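 active = mean replicate score, as percent of positive control median, at least 50; inconclusive = mean below 50 but one replicate at or above 50; inactive = mean and every replicate below 50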;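 also: strain carries kanamycin resistance gene driven by streptokinase promoter and grows in 40 µg/ml kanamycin; loss of luminescence reflects streptokinase promoter inhibition or plain growth inhibition; 0% = median of DMSO wells and 100% = positive control at its reference dose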
The depositor's hits bear a star.

Results for Cc1ccc(-c2cc(-c3ccccc3Cl)[nH]n2)c(O)c1 ?
Beta cell apopt: 19.5; Mdm2-MdmX inh: -68.0; MPTP block: 17.6; CSC inhib: 111.7*; Calb FLC: 0.5; SKKanGAS inh: 109.9*

How did CC(=O)NC(c1cccs1)c1cc([N+](=O)[O-])c2cccnc2c1O (configuration not stated) do in these assays?
Beta cell apopt: 89.7*; MPTP block: -1.7; CSC inhib: 98.5*; Calb FLC: 81.3*; SKKanGAS inh: 14.7

Results for O=C(NNc1c2ccccc2nc2ccccc12)c1ccc(O)cc1 ?
Beta cell apopt: 47.4; Mdm2-MdmX inh: 27.7; MPTP block: 6.0; CSC inhib: 7.4; Calb FLC: 4.6; SKKanGAS inh: -6.3

What do the screens show for `CN(C)S(=O)(=O)c1cccc(N=C2NN=C(c3ccccc3)CS2)c1`?
Beta cell apopt: 90.8*; CSC inhib: 16.7

Results for CCCCN(C)Cc1c(C)[nH]c2c(Cl)cccc2c1=O ?
Mdm2-MdmX inh: 13.6; MPTP block: -0.1; Calb FLC: 3.2; SKKanGAS inh: 0.8

What do the screens show for `Brc1ccc(NC(c2ccccc2)c2ccncc2)cc1` (configuration not stated)?
Beta cell apopt: -3.5; Mdm2-MdmX inh: -21.7; MPTP block: 0.1; CSC inhib: 30.4; Calb FLC: -0.6; SKKanGAS inh: 7.3

What do the screens show for `O=C(NCc1cccnc1)/C(=C\c1ccc(-c2ccc(Cl)c(Cl)c2)o1)S(=O)(=O)c1ccccc1`?
Beta cell apopt: 104.7*; MPTP block: 1.2; CSC inhib: 112.7*; Calb FLC: inconclusive; SKKanGAS inh: -7.9

Results for CC1(C)CC[C@]2(CO)[C@@H](O)C[C@]3(C)C(=CCC4[C@@]5(C)CC[C@H](O)C(C)(C)C5CC[C@]43C)[C@@H]2C1 (some centres not stated) ?
Beta cell apopt: 10.8; Mdm2-MdmX inh: -30.5; CSC inhib: 101.7*; Calb FLC: -1.1; SKKanGAS inh: 22.9

How did CC(=O)c1ccccc1OCCOCCOc1ccccc1C(C)=O do in these assays?
Beta cell apopt: 107.6*; Mdm2-MdmX inh: 16.7; MPTP block: 6.5; CSC inhib: -5.9; Calb FLC: 3.1; SKKanGAS inh: -0.9

Results for CC(Oc1ccc(Cl)cc1Cl)c1nc(-c2ccc(NC(=O)c3ccco3)cc2)no1 (configuration not stated) ?
Beta cell apopt: 10.9; Mdm2-MdmX inh: -12.3; MPTP block: 4.5; CSC inhib: 62.6; Calb FLC: -8.5; SKKanGAS inh: 54.0*

How did CC(C)CCCN1CCN=C1Nc1ccccc1 do in these assays?
Beta cell apopt: -0.8; Mdm2-MdmX inh: 1.2; MPTP block: -0.6; CSC inhib: -5.1; Calb FLC: -7.1; SKKanGAS inh: 4.6

How did CC1(C)S[C@@H]2[C@H](NC(=O)COc3ccccc3)C(=O)N2C1C(=O)OCC1CCCCC1 (some centres not stated) do in these assays?
Beta cell apopt: 0.8; Mdm2-MdmX inh: 19.7; MPTP block: 0.2; CSC inhib: 18.0; Calb FLC: 17.5; SKKanGAS inh: 64.0*

Results for CC(C)N1CCN(Cc2ccc(OCc3ccccc3)cc2)CC1CCO (configuration not stated) ?
Beta cell apopt: 6.6; Mdm2-MdmX inh: 20.7; MPTP block: 5.3; CSC inhib: 77.0*; Calb FLC: 1.0; SKKanGAS inh: -17.8

Results for Cc1ccc(Cl)cc1N1CCN(CC(=O)NC2CCCc3ccccc32)CC1 (configuration not stated) ?
Beta cell apopt: -3.2; Mdm2-MdmX inh: 16.6; MPTP block: -0.4; CSC inhib: 78.5*; Calb FLC: -17.0; SKKanGAS inh: -3.9

How did Cc1ccccc1NC(=O)Cn1cnc2c(oc3ccccc32)c1=O do in these assays?
Beta cell apopt: 0.2; Mdm2-MdmX inh: -1.7; MPTP block: 0.2; CSC inhib: -4.6; Calb FLC: 0.6; SKKanGAS inh: -4.4

What do the screens show for `Cc1ccnc(NC(=O)c2ccc3c(c2)OCO3)c1`?
Beta cell apopt: 34.3; Mdm2-MdmX inh: -68.1; MPTP block: -1.2; CSC inhib: 27.2; Calb FLC: 18.2; SKKanGAS inh: 20.3

What do the screens show for `COc1ccc(CCN2CC(C(=O)NCc3cc(C)on3)CCC2=O)cc1` (configuration not stated)?
Mdm2-MdmX inh: 14.2; MPTP block: -0.6; Calb FLC: 1.2; SKKanGAS inh: -2.7

What do the screens show for `CC(C)C1OC2c3cccc4cccc(c34)C2N1c1ccccc1` (configuration not stated)?
Beta cell apopt: -8.1; Mdm2-MdmX inh: -4.9; MPTP block: -0.2; CSC inhib: 7.8; Calb FLC: -8.4; SKKanGAS inh: 79.8*

What do the screens show for `COCCn1c(C)cc(C(=O)COC(=O)c2cccnc2SC)c1C`?
Beta cell apopt: 11.3; Mdm2-MdmX inh: -11.1; MPTP block: -0.1; CSC inhib: -9.6

What do the screens show for `COc1cccc(CNc2nc3cc(-c4cccc(Cl)c4)sc3c(=O)n2C)c1`?
MPTP block: 2.0

Results for Cc1cc(NC(=O)c2ccc(C)s2)n(-c2nc3ccccc3[nH]2)n1 ?
Beta cell apopt: 27.0; Mdm2-MdmX inh: 22.8; MPTP block: 4.2; CSC inhib: -2.4; Calb FLC: 2.3; SKKanGAS inh: 52.0*

What do the screens show for `CC(=O)Nc1ccc(OCC(O)CN2CCN(c3cc(Cl)ccc3C)CC2)cc1` (configuration not stated)?
Mdm2-MdmX inh: 11.1; MPTP block: -3.8; CSC inhib: 84.5*; Calb FLC: -36.6; SKKanGAS inh: -10.4

What do the screens show for `Nc1nc(Nc2ccccc2)nc(C(F)(F)F)n1`?
Beta cell apopt: 5.9; Mdm2-MdmX inh: 1.5; MPTP block: 1.6; CSC inhib: 11.4; Calb FLC: 4.5; SKKanGAS inh: -0.2

Results for CC(NC(=S)Nc1ccc(Cl)cc1Cl)C(c1cccs1)N1CCCC1 (configuration not stated) ?
Beta cell apopt: -0.2; Mdm2-MdmX inh: 14.7; MPTP block: 5.7; CSC inhib: -9.8; Calb FLC: -35.3; SKKanGAS inh: -8.3

Results for COc1ccc(S(=O)(=O)NCC(c2ccc(F)cc2)N2CCN(C)CC2)cc1 (configuration not stated) ?
Beta cell apopt: -2.3; Mdm2-MdmX inh: 32.9; MPTP block: 0.6; Calb FLC: -0.5; SKKanGAS inh: 50.1*

Results for COc1ccc(C2=NN(C(=O)CCC(=O)O)C(c3ccc(F)cc3)C2)cc1 (configuration not stated) ?
Beta cell apopt: -1.4; Mdm2-MdmX inh: 11.4; MPTP block: -0.6; CSC inhib: 3.2; Calb FLC: -11.0; SKKanGAS inh: 7.8

What do the screens show for `COc1cc(Br)cc(/C=N/NC(=O)Cc2ccccc2)c1O`?
Beta cell apopt: 20.0; Mdm2-MdmX inh: 40.3; MPTP block: 6.2; CSC inhib: 10.3; Calb FLC: -0.3; SKKanGAS inh: 109.2*

What do the screens show for `CCCN1CCN(S(=O)(=O)c2ccc3c(c2)NC(=O)C(C)C(=O)N3)CC1` (configuration not stated)?
Beta cell apopt: 9.2; Mdm2-MdmX inh: 33.4; MPTP block: 1.2; CSC inhib: 6.8; Calb FLC: -8.9; SKKanGAS inh: -6.7

Results for CC1CCCN(CC(O)COc2ccc(S(=O)(=O)N3CCCC3)cc2[N+](=O)[O-])C1 (configuration not stated) ?
Beta cell apopt: -6.4; Mdm2-MdmX inh: -26.7; MPTP block: 0.4; CSC inhib: 23.0
